In all, about 340,000 compounds went through this assay and about 3,300 (0.97%) were called active. The sample as a whole holds a higher share of actives than the screen did. Values without a mark were called inactive.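 Rule for the calls: active = maximum activity change below -70%; inconclusive = maximum activity change from -70% to -50%; inactive = maximum activity change above -50%.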
% is set by controls: 0 for no effect and ±100 for the full control effect.

For this assay, the system named is Potassium voltage-gated channel subfamily H member 2, brain isoform KCNH2 3.1 (human). The assay is described as follows: qHTS for Inhibitors of KCHN2 3.1: Mutant qHTS. The note with it: U2OS KCNH2 3.1, thallium flux FluxOr; active compounds read low. The gist of the method: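 Thallium flux via FluxOr fluorescence (Red40 quencher, 45 min loading) in U2OS cells virally expressing the KCNH2 3.1 isoform (1.77 x 10^8 /mL virus, overnight at 37 C). Rate constants from 2-min kinetic reads post-stimulation, normalised to positive and negative controls.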
(In qHTS, concentration-response curves come from the screen itself.)
As for `Cc1cc(OCC(=O)Nc2nccs2)c2c(C)c(C)c(=O)oc2c1`, the activity change was -8.76%. In the case of `N#Cc1cccc(NC(=O)CCC2CCCC2)c1`, the activity change was -4.75%. In the case of `CNC(=O)C1CN(C(=O)c2cccc(S(=O)(=O)N3CCc4ccccc43)c2)c2ccccc2O1` (centres undefined) it was -2.85%; in that of `C[C@@H]1CN([C@@H](C)CO)C(=O)c2c(c3ccccc3n2C)-c2ccccc2CO[C@H]1CN(C)C(=O)C1CC1`, 14.8%. For the compound `CC12C(=O)N(c3ccccc3)C(=O)C1C(c1ccccc1)N1CCCN12` (centres undefined), the activity change is 2.73%. `O=C(COC(=O)Cc1ccc(Cl)cc1Cl)NCc1ccco1`: the activity change was -13.7%.

For the compound `COc1ccc(-n2c(-c3ccc(Cl)cc3)n[nH]c2=S)c(OC)c1`, the activity change is -3.64%. Take `Cc1ccc2nc(-c3ccc(NC(=O)c4cccnc4)cc3)oc2c1`: the activity change was -11.7%. Consider `COc1ccc(C(=O)NCC2CCCO2)cc1S(=O)(=O)NCc1ccc(Cl)cc1` (centres undefined), for which the activity change was -6.01%. The same measure for `Cc1nnc(SC(C)C(=O)c2c[nH]c3ccccc23)n1C1CC1` (centres undefined): -8.46%; for `C[C@H](CO)N1C[C@H](C)[C@@H](CN(C)C(=O)c2cccc(F)c2)Oc2cc(-c3cncnc3)ccc2S1(=O)=O`: -2.89%. With `O=C(CCCN1C(=O)C2C3C=CC(C3)C2C1=O)N1CCN(c2ccccc2)CC1` (centres undefined), the activity change is 7.28%. The same measure for `O=C(N/N=C/c1ccc2c(c1)OCO2)C(=O)N1CCCC1`: -5.78%. Take `CC1(C)NC(=O)N(CC(=O)Nc2ccc(-c3ccccc3)cc2)C1=O`: the activity change is -11%. In the case of `O=C(Cc1cccs1)Nc1nnc(C2CC2)s1` it was -217% (active); in that of `O=C(Nc1ccncc1)c1ccccc1[N+](=O)[O-]`, 8.15%; in that of `CCCCCCn1c(=O)n2n(c1=O)C[C@]1(OC(=O)NCc3ccc(OC)c(OC)c3)CN(S(=O)(=O)c3ccc(C)cc3)C[C@]1(O)C2`, -6.76%.

Regarding `C[C@H]1CN([C@@H](C)CO)C(=O)CCCn2cc(nn2)CO[C@@H]1CN(C)S(=O)(=O)c1ccc(-n2cccn2)cc1`, the activity change was 5.9%.

With `O[C@H]1CN(Cc2cccs2)[C@@H](c2ccc(Cl)cc2)C[C@@H]1n1cc(C2CC2)nn1`, the activity change was 1.17%. In the case of `CC(=O)Nc1ccc(NC(=O)CCCNC(=O)c2ccc(Cl)cc2)cc1` it was 7.78%; in that of `O=C(NCCOc1ccccc1)c1ccccc1F`, 2.92%. As to `Cc1cc(=O)oc2cc(NC(=O)C3CC(=O)N(Cc4ccccc4)C3)ccc12` (centres undefined), the activity change is -71% (active). The same measure for `COc1ccc(NC(=O)CN2C(=O)NC(C)(c3ccccc3)C2=O)cn1` (centres undefined): -3.34%; for `CC(=O)Nc1ccc(SCC(=O)NC(=O)c2ccc(Cl)cc2)cc1`: -9.69%; for `O=C(C1CCN(C2CCN(Cc3ccc4cc(F)ccc4n3)CC2)CC1)N1CCCC1`: -46.6%. The same measure for `O=C(NCc1ccccc1CN1CCCC1)c1cccc(S(=O)(=O)Nc2ccc(F)cc2)c1`: -81.1% (active). Turning to `CCn1c(SCC(=O)N2CCCC2=O)nc2ccccc21`, the activity change was 9.56%.

As to `CC1(C)Cc2cccc(OCC(N)=O)c2O1`, the activity change was -6.48%. Take `O=C(COC(=O)c1ccccc1Cl)NC1CCCCCCC1`: the activity change was -1.39%. Regarding `COc1ccc(-n2cc(CN(C)Cc3n[nH]c(=O)[nH]3)c(-c3cccc(F)c3)n2)cc1`, the activity change was -14.7%. The same measure for `CSCCC(NC(=O)COc1ccccc1)C(=O)N1CCN(c2cccc(C(F)(F)F)c2)CC1` (centres undefined): -70% (active). In the case of `COc1cccc(OC)c1C(=O)N1CCN(Cc2ccccc2F)CC1` it was -6.56%. With `C=CCOc1cccc(C2C(C(=O)c3ccc(C)o3)=C(O)C(=O)N2CCN2CCOCC2)c1` (centres undefined), the activity change was -2.42%.

Consider `CC(=O)c1ccc(OCC(O)CN2CCN(S(=O)(=O)c3cccc(Br)c3)CC2)cc1` (centres undefined), for which the activity change was -4.78%. In the case of `CCn1c(CSCc2c(Cl)cccc2Cl)n[nH]c1=S`, the activity change is -10.5%. `Cc1csc(SCC(=O)Nc2ccc(C)c(S(=O)(=O)N(C)C)c2)n1`: the activity change was -4.71%.

With `COc1ccc(NC(=O)C2=CC(c3ccc(OC)c(OC)c3)=NS(=O)(=O)N2C)cc1`, the activity change is -5.31%. The same measure for `COc1ccc(-n2cc(CNC3CCOCC3)c(-c3cccc(F)c3)n2)cc1`: -75% (active); for `COc1ccc(-c2ccc(CN3C(CC(C)C)C(=O)N(Cc4cn(CC5CCCCC5)nn4)CCS3(=O)=O)cc2)cn1` (centres undefined): -18%. As to `COc1ccc(NC(=O)CCCC2CCCCC2)c(OC)c1`, the activity change is 8.96%. For the compound `Cc1ccnc(SC2CC(=O)N(c3ccccc3)C2=O)n1` (centres undefined), the activity change was 1.28%.

As for `Cc1cccc(NC(=O)N(Cc2cc3cc(C)cc(C)c3[nH]c2=O)CC2COCCO2)c1` (centres undefined), the activity change was -19.5%.

`O[C@H]1C[C@H](c2ccc(Cl)cc2)N(Cc2cccs2)C[C@@H]1n1cc(C2CC2)nn1`: the activity change was 8.43%. The same measure for `CC1(C)Cc2cccc(OCC(=O)N3CCN(c4ccc([N+](=O)[O-])cc4)CC3)c2O1`: -91.8% (active); for `CCCCCCNC(=O)O[C@]12C[C@@H](C(=O)OC)[C@@H](C(=O)OC)C[C@@]1(O)CN(S(=O)(=O)c1ccc(C)cc1)C2`: -9.12%; for `CCCCCC(O)(CCN1CCCCC1)c1ccccc1` (centres undefined): -102% (active).

For the compound `O=C(Nc1ccncc1)Nc1ccc(F)cc1`, the activity change is 20.7%. For the compound `Cc1ccc(CN(C)Cc2cc(=O)oc3cc(C)c(Cl)cc23)cc1`, the activity change is -12.5%. For the compound `Nc1ccc2nc3c(=O)[nH]c(=S)[nH]c3nc2c1`, the activity change was -92.4% (active).

For the compound `CC(=O)Nc1ccc2c3c(ccc([N+](=O)[O-])c13)CC2`, the activity change was -19%.

Consider `CCOc1ccc(Br)cc1S(=O)(=O)N1CCC(C(=O)O)CC1`, for which the activity change was -119% (active). In the case of `Cc1cccc(-n2cc(CN3CCN(C(=O)c4ncn[nH]4)CC3)c(-c3cccc(F)c3)n2)c1`, the activity change was 0.932%. Regarding `C[C@H](CO)N1C[C@H](C)[C@@H](CN(C)S(=O)(=O)c2ccc(F)cc2)OCc2cnnn2CCCC1=O`, the activity change was -2.94%. For the compound `COc1cc(C(=O)N2CCOC23CCN(Cc2ccccc2)CC3)cc(OC)c1OC`, the activity change was -5.15%. The same measure for `Cc1ccccc1C(=O)Nc1cccc(-c2nnc(SCC(=O)O)n2C)c1`: -82.3% (active); for `Cc1c(CN2CCC(n3nccc3NC(=O)CCc3ccccc3)CC2)cnn1C`: 6.8%.

As to `O=C(CCCN1CCc2[nH]c3ccc(F)cc3c2C1)c1ccc(F)cc1`, the activity change is -92% (active). Regarding `CC(C)(C)N(CC#CCC(O)(c1ccccc1)C1CCCC1)CCO` (centres undefined), the activity change was -6.97%. As for `Cc1cc2oc(=O)cc(CN(C)Cc3ccc(OC(F)F)cc3)c2cc1Cl`, the activity change is -76% (active). In the case of `COc1ccc(N)cc1NC(=O)CN1CCOCC1` it was 1.24%; in that of `C#CCOCCOCCOCCNc1nc(N2CCN(C(=O)[C@H](CCC(=O)O)n3cc(C(N)CO)nn3)CC2)nc(N2CCN(C(=O)[C@H](Cc3ccc(O)cc3)n3cc(C(N)[C@H](C)CC)nn3)CC2)n1` (some centres undefined), -12.3%.

As for `Cc1ccccc1CN1CCN(C(=O)c2cccc(F)c2)CC1`, the activity change was -16.7%. In the case of `CCCS(=O)(=O)N1CCC(CCOc2ccccc2)(C(=O)OCC)CC1`, the activity change was -4.06%. The same measure for `Cc1nc(N2CCN(c3ccccn3)CC2)c2c(C)c(C(=O)Nc3ccc(F)cc3)sc2n1`: -101% (active); for `C[C@H]1CN([C@@H](C)CO)C(=O)c2cc(-c3cccc(F)c3)cnc2O[C@@H]1CN(C)S(C)(=O)=O`: 8.27%; for `CCOC(=O)c1cc(-c2sc(NC(=O)c3ccccc3)nc2C)n(CCO)n1`: -0.33%.

Turning to `CCOC(=O)C=Cc1ccc(C(=O)OCC)[nH]1`, the activity change was 6.88%. Take `COc1cccc(-n2c(SCC(=O)NC3CCCCC3)nc3n[nH]c(C)c3c2=N)c1`: the activity change is 13.7%.

Take `O=C(COC(=O)CCc1c[nH]c2ccccc12)Nc1cccc(Cl)c1`: the activity change is -6.53%. Regarding `COc1cc2nnn(-c3ccncc3)c2cc1OC`, the activity change is -4.09%. Regarding `COc1ccc(CN2CN(C3CCCC3)CSC2=S)cc1`, the activity change is -9.2%. For `O=C(O)C1=C(C(=O)O)C2CCC1C2`, the activity change is 1.57%.

For `CC1CCc2[nH]c3ccc(C(=O)N(C)CC(=O)Nc4cccc(F)c4)cc3c2C1` (centres undefined), the activity change was 13.3%. The same measure for `CC1C(=O)N(Cc2cn(CC3CCCCC3)nn2)CCS(=O)(=O)N1Cc1ccc(-c2cccc(N(C)C)c2)cc1` (centres undefined): -6.27%; for `O=C(OCc1cn([C@H]2C[C@H](c3ccccc3)N(C(=O)c3cccs3)C[C@@H]2O)nn1)c1ccccc1`: -26.8%; for `O=C1CCC(=O)N1CCC(=O)N(C(=O)NC1CCCCC1)C1CCCCC1`: -16.1%. In the case of `COc1cccc(CC2(CO)CCCN(Cc3ccc(OC(F)F)cc3)C2)c1` (centres undefined), the activity change is -90.5% (active).

As for `CN(C)C(CNC(=O)c1cccc(S(=O)(=O)N2CCc3ccccc3C2)c1)c1ccccc1` (centres undefined), the activity change was -1.69%. In the case of `CC1CN(C(=O)CCC(=O)NCCCN2CCC(Cc3ccccc3)CC2)c2cc(Cl)ccc2O1` (centres undefined) it was -84.9% (active); in that of `CN(Cc1ccccc1)C(=O)CCC1CCN(C(=O)c2ccco2)CC1`, -7.93%.

Consider `COc1ccc(-c2ccc(CN3C(CC(C)C)C(=O)N(Cc4cn(CC5CCCCC5)nn4)CCS3(=O)=O)cc2)cc1` (centres undefined), for which the activity change is -16.5%. As to `C[C@@H]1CN([C@@H](C)CO)C(=O)CCCn2nncc2CO[C@H]1CN(C)Cc1ccc(C(F)(F)F)cc1`, the activity change was 15.2%. The same measure for `Cn1c(=O)c(=O)n(C)c2cc(S(=O)(=O)CCC(=O)N3CCCCC3)ccc21`: -86.6% (active); for `CC1(c2cccc(Br)c2)NC(=O)N(CC(=O)NCCC2=CCCCC2)C1=O` (centres undefined): -2.93%.

The record behind these values is PubChem BioAssay AID720553 (National Center for Advancing Translational Sciences (NCATS), 2013).
